Laboratory results taken from PubChem BioAssay AID1117361 (Southern Research Institute, 2015).
About 900 (25%) of roughly 3,600 compounds were called active. How the calls were made is not given here. Not all results are given here. Measured potencies and affinities stand elsewhere.

Biological target: Protein Tat (Human immunodeficiency virus type 1 group M subtype B (isolate HXB2)) (UniProt P04608)
Assay: inhibitors of Tat binding to TAR RNA, dose response, counter-screen for Vif-APOBEC3G degradation inhibitor project, biochemical, fluorescence polarization, FAM-labeled TAR RNA (AID 1117361)
Conditions: outcome: dose series up to 100 µM unless noted; series mostly up to 100 µM; inhibition: at the top concentration

| SMILES | outcome | inhibition |
| --- | --- | --- |
| CCC(C)NC(=O)Cc1cn(C)c2ccccc12 (stereo unspecified) | inactive |  |
| CCc1nnc(NC(=O)CC(CN(C)S(=O)(=O)c2ccccc2)c2ccccc2)s1 (stereo unspecified) |  | 3.38% (inactive) |
| C#CCSc1nnc(-c2sc3ccccc3c2Cl)o1 | inactive |  |
| O=C(O)CCCN1C(=O)/C(=C\C(Cl)=C\c2ccccc2)SC1=S | inactive |  |
| O=C(CCCCCN1C(=O)c2ccccc2C1=O)Nc1nccs1 |  | 1.67% (inactive) |
| O=C(CCn1c(=S)oc2ccccc21)Nc1ccc2c(c1)OCCO2 | inactive |  |
| CCCCOC(=O)CCCN1C(=O)/C(=C2\SC(=S)N(CCCC(=O)OCCCC)C2=O)SC1=S | inactive |  |
| Cc1ccc(NC(=O)CCC(=O)NNC(=O)COc2cccc3ccccc23)c(C)c1 |  | 6.08% (inactive) |
| CCc1ccccc1NNC(=O)CCc1ccccc1 | inactive |  |
| CN(CC(=O)Nc1ccccc1Cl)C(=O)Cn1cc(C(F)(F)F)cc(Cl)c1=O |  | 0.33% (inactive) |
| Cc1ccc(C)c(NC(=O)CSc2ncnc3nc[nH]c23)c1 |  | 4.09% (inactive) |
| CC(C)(C)c1ccc(-c2nnc(SCCC#N)n2C2CCCC2)cc1 | inactive |  |
| Cc1nc(C)c2c(c1C(F)(F)F)-c1ccccc1C2(F)F | inactive |  |
| O=c1[nH][nH]c(=O)c2nc(Nc3ccccc3)ncc12 | inactive |  |
| CCc1nc(NCC2CCCN2CC)c2nnn(Cc3ccccc3F)c2n1 (stereo unspecified) |  | 16.2% (inactive) |
| CCN1CCN(C(=O)C2COc3ccccc3O2)CC1 (stereo unspecified) | inactive |  |
| Cc1ccc(N=Nc2ccc(N)cc2C)c(S(N)(=O)=O)c1 |  | 24.7% (inactive) |
| Cc1c(C(=O)O)oc2ccc(S(=O)(=O)N3CCC(C)CC3)cc12 |  | 2.7% (inactive) |
| CCOC(=O)CNc1nc2ccccc2n2c(C)nnc12 |  | 5.77% (inactive) |
| CC(C)c1nc2ccccc2n1CCC(=O)O |  | 2.03% (inactive) |
| O=C1CN(C(=O)COC(=O)CCSc2ccccc2Cl)c2ccccc2N1 | inactive |  |
| Cc1ccc(-c2nnc(SCC(=O)N3CC(C)CC(C)C3)o2)cc1C (stereo unspecified) |  | 4.77% (inactive) |
| Cc1ccc(-n2nnc3c(=O)n(CC(=O)c4ccccc4)cnc32)cc1 |  | 1.35% (inactive) |

| SMILES | outcome | inhibition |
| --- | --- | --- |
| Cn1c(=O)c2c(nc(NCCc3ccccc3)n2Cc2ccccc2)n(C)c1=O |  | 2.73% (inactive) |
| CC(=O)c1ccc(N2CCN(C(=O)C3CCC3)CC2)cc1 |  | 5.41% (inactive) |
| CC1(C)CC(=O)C2=C(C1)NCN(Cc1ccc3c(c1)OCO3)C2 |  | 2.73% (inactive) |
| COC(=O)c1cccc(NC(=O)c2ccc3c(c2)C(=O)N(CC2CCCO2)C3=O)c1 (stereo unspecified) |  | 4.73% (inactive) |
| O=c1[nH]c2ccc(NS(=O)(=O)c3ccc(F)c(Cl)c3)cc2[nH]1 | inactive |  |
| O=C(O)c1cccc2c1Oc1ccccc1S2(=O)=O |  | 1.67% (inactive) |
| CCN1CNC(=S)N(CCc2ccccc2)C1 | inactive |  |
| CCOc1ccc2nc(Cl)c(C3CC(c4ccccc4)=NN3C(=O)c3cccs3)cc2c1 (stereo unspecified) | inactive |  |
| O=C(NCCC1CCCCN1S(=O)(=O)c1ccc(F)cc1)C(=O)NCc1ccccn1 (stereo unspecified) |  | 1% (inactive) |
| CC(C(=O)N1CCCCC1)n1ncn2cccc2c1=O (stereo unspecified) |  | 14.3% (inactive) |
| OCCN1CCN(CC(O)COc2ccc3ccccc3c2)CC1 (stereo unspecified) |  | 6.76% (inactive) |
| CCOc1ccc(N(CC(=O)N2CCC(Cc3ccccc3)CC2)S(C)(=O)=O)cc1 | inactive |  |
| C#CC[N+]1(CC#Cc2ccccc2)CCCC1 | inactive |  |
| CC1(C(=O)O)Cc2ccccc2C(=O)O1 (stereo unspecified) |  | 8.19% (inactive) |
| CC12CCC(C(=O)Nc3cc(F)ccc3F)(CC1=O)C2(C)C (stereo unspecified) | inactive |  |
| O=C(c1ccc(S(=O)(=O)N2CCOCC2)cc1)N1CCN(c2cccc(Cl)c2)CC1 |  | 2.73% (inactive) |
| CC1(C)CC(=O)C(N=Nc2ccc(Br)cc2)=C(O)C1 |  | 9.9% (inactive) |
| CN(C)CCCN(CCCN(C)C)C(=S)Nc1ccc(S(=O)(=O)N2CCOCC2)cc1 |  | 1.65% (inactive) |
| COCc1nnc(NC(=O)c2ccc(S(=O)(=O)N(C)C3CCCCC3)cc2)o1 |  | 4.09% (inactive) |
| O=C(c1ccccc1S(=O)(=O)NCc1ccccc1)N1CCCC1 |  | 3.38% (inactive) |
| C=CCn1c(Sc2nc(C)cs2)nc2c1c(=O)[nH]c(=O)n2C |  | 3.38% (inactive) |
| O=C(NCc1cccnc1)C1c2ccccc2C(=O)N1C1CCCC1 (stereo unspecified) |  | 7.43% (inactive) |
| NNc1ccc([N+](=O)[O-])c2[nH][nH]c(=O)c12 | inactive |  |

| SMILES | outcome | inhibition |
| --- | --- | --- |
| CCCNC(=O)c1ccccc1NC(=O)c1ccc(CSc2ccccc2)cc1 | inactive |  |
| COc1ccc(-c2cc(C)nc(SCC(=O)c3cccc([N+](=O)[O-])c3)n2)cc1 |  | 5.01% (inactive) |
| C=C1C(=O)C2=CC1CCC(=O)C1(C)CCC(OC(C)=O)C(C)(C)C1CC2O (stereo unspecified) | inactive |  |
| CCn1c(SCC(=O)n2nc(C)cc2C)nnc1-c1ccc2c(c1)OCO2 |  | 0.68% (inactive) |
| O=C(Nc1ccc(Br)cn1)C1CCN(S(=O)(=O)c2cccs2)CC1 | inactive |  |
| O=C(/C=C/c1cccs1)N1CCN(c2ccc(O)cc2)CC1 | inactive |  |
| Cc1ccc(Nc2nc3nonc3nc2N(C)C)cc1 |  | 4.77% (inactive) |
| CCc1nc2ccc(Cc3ccc4nc(CC)[nH]c4c3)cc2[nH]1 |  | 2.34% (inactive) |
| Cc1ccc(S(=O)(=O)N(CC(=O)N/N=C/c2cccc3c2OCCO3)c2ccccc2F)cc1 | inactive |  |
| N#Cc1ccccc1NC(=O)COC(=O)c1ccc(S(=O)(=O)N2CCCC2)cc1 |  | 8.78% (inactive) |
| Cn1cnnc1SCC(=O)Nc1ccccc1C(=O)NC1CC1 | inactive |  |
| COCC(=O)Nc1nnc(COc2ccccc2)s1 |  | 0.68% (inactive) |
| Cc1ccc(-n2c(Cc3cccn3C)nnc2SCC(=O)Nc2nnc(C)s2)cc1 |  | 9.55% (inactive) |
| O=C(NC(=O)N1CCN(c2ccc([N+](=O)[O-])cn2)CC1)c1c(Cl)cccc1Cl |  | 19.8% (inactive) |
| CC1CC(C)CN(S(=O)(=O)c2ccc(NC(=O)c3ccc(=O)[nH]c3)cc2)C1 (stereo unspecified) | inactive |  |
| COc1ccc(-n2ncc3c(NCc4ccccn4)ncnc32)cc1 |  | 2.03% (inactive) |
| CC(=O)Nc1ccc(S(=O)(=O)N2CCN(Cc3ccccn3)CC2)cc1 |  | 7.43% (inactive) |
| COc1ccc(S(=O)(=O)N(CCc2ccccc2)CC(=O)NC(C)C)cc1 |  | 10.8% (inactive) |
| O=C(Cn1c(=O)oc2ccccc21)N1CCN(S(=O)(=O)c2ccccc2)CC1 |  | 16.5% (inactive) |
| CC(C)(C)OC(=O)N1CCN(c2ccc([N+](=O)[O-])cc2)CC1 | inactive |  |
| CCOC(=O)N1CCN(c2c(NCc3ccccc3Cl)c(=O)c2=O)CC1 | inactive |  |
| CC(C)(C)C(=O)O/N=C(\N)c1c(Cl)cccc1Cl | inactive |  |
| C=CCc1ccc(OCCOCCNCCCC)c(OC)c1 |  | 1% (inactive) |

| SMILES | outcome | inhibition |
| --- | --- | --- |
| Cn1c(=O)c2c(nc(CN3CCOCC3)n2CCN2CCOCC2)n(C)c1=O |  | 6.08% (inactive) |
| COc1ccc(CCNC(=O)CSc2nc(-c3ccco3)cc(C(F)(F)F)n2)cc1 |  | 10.2% (inactive) |
| O=C(CSc1nc(-c2ccccc2)cc(C(F)(F)F)n1)c1cccc([N+](=O)[O-])c1 |  | 7.5% (inactive) |
| Cc1c(F)cccc1NC(=O)CCCCCC1NC(=O)NC1C (stereo unspecified) | inactive |  |
| Cc1ccc(S(=O)(=O)C(F)(F)F)cc1NC(=O)c1cccnc1 | inactive |  |
| COc1cc([N+](=O)[O-])ccc1NC(=O)Oc1ccc(NC(C)=O)cc1 | inactive |  |
| O=c1cc(-c2ccc(O)c(O)c2)oc2cc(O)c(C3OC(CO)C(O)C(O)C3O)c(O)c12 (stereo unspecified) |  | 14% (inactive) |
| CC1C(=O)N2CCCc3cc(NC(=O)C(=O)NCc4cccnc4)cc1c32 (stereo unspecified) | inactive |  |
| COc1cc(C2Nc3ccccc3C(=O)N2c2ccccc2)ccc1O (stereo unspecified) |  | 4.77% (inactive) |
| Clc1ccc(-c2nc3cnccn3c2Nc2ccc3c(c2)OCO3)cc1 | inactive |  |
| COc1cccc(-c2cc(C(=O)Nc3c(C)n(C)n(-c4ccccc4)c3=O)no2)c1 | inactive |  |
| CC[n+]1ccc(C)c2cc(S(=O)C(F)(F)F)ccc21 (stereo unspecified) |  | 9.46% (inactive) |
| COc1ccc(CNC(=O)c2ccc(NC(=O)C3CCCO3)cc2)cc1 (stereo unspecified) |  | 3.38% (inactive) |
| COc1ccc(C(=O)Nc2nncs2)cc1S(=O)(=O)N1CC(c2ccccc2)CC1=O (stereo unspecified) |  | 2.03% (inactive) |
| COC(=O)C(C(=O)Nc1ccc(OC)cc1)C1CCCCCC1 (stereo unspecified) |  | 12.3% (inactive) |
| COCCn1nnnc1C(c1cccs1)N1CCN(c2cc(C)ccc2C)CC1 (stereo unspecified) |  | 3.38% (inactive) |
| Cc1ccc(C(=O)OC2CCS(=O)(=O)c3sccc32)cc1 (stereo unspecified) |  | 8.87% (inactive) |
| COC(=O)c1ccc(NC(=O)CN2CCCC2)cc1 |  | 2.7% (inactive) |
| COC(=O)Cc1ccc(NC(=S)NNC(=O)C2CC2)cc1 | inactive |  |
| COC(=O)c1c(NC(=O)CSc2nnc(CNc3ccc(Cl)cc3)o2)sc(C)c1C | inactive |  |
| CCc1nnc(NC(=O)CSc2nnc(Cc3ccccc3)o2)s1 |  | 1.36% (inactive) |
| CCOC(=O)C1=C(Cn2cnc3ccccc32)NC(=O)NC1c1ccc(OC)cc1 (stereo unspecified) | inactive |  |
| Cc1ccc(C(=O)Oc2ccc(C(=O)COC(=O)c3cnccn3)cc2)cc1 | inactive |  |

| SMILES | outcome | inhibition |
| --- | --- | --- |
| Cc1ccccc1N1CCN(Cc2c[nH]c3ccccc23)CC1 | inactive [at 50 µM] |  |
| CSc1ccc(/C=N/n2c(C3CCCCC3)n[nH]c2=S)cc1 | inactive |  |
| Cc1nc(C)c(C(=O)Nc2nc3c(C)cccc3s2)o1 |  | 5.01% (inactive) |
| Clc1ccc(Sc2cc(N3CCOCC3)nc(-c3ccccc3)n2)cc1 |  | 14.2% (inactive) |
| O=C(NC1=NCCS1)C1CC2CCC1C2 (stereo unspecified) |  | 1.36% (inactive) |
| NC(=O)COC(=O)c1ccc(Oc2ccccc2)cc1 |  | 0.68% (inactive) |
| CCOc1ccc2nc(NC(=O)CCn3cccc3)sc2c1 |  | 4.73% (inactive) |
| COc1ccc(OC)c(S(=O)(=O)N2CCN(C)CC2)c1 |  | 6.82% (inactive) |
| CCOC(=O)N1CCN(C(=O)c2cc3c(s2)-c2ccccc2OC3)CC1 | inactive |  |
| O=C1N(c2ccccc2)C2CS(=O)(=O)CC2N1c1ccc(Cl)c(Cl)c1 (stereo unspecified) | inactive |  |
| COc1cccc(OC)c1C(=O)n1nc(C)cc1C | inactive |  |
| Cc1cc(S(=O)(=O)n2ccnc2)c(Cl)cc1Cl |  | 10.7% (inactive) |
| O=C(Cc1ccccn1)c1ccncc1 |  | 3.01% (inactive) |
| Cc1ccc(N=Nc2ccc(O)c(/C=N\NC(=O)c3ccc(N)cc3)c2)cc1C |  | 2.03% (inactive) |
| O=C(N/N=C/c1cccnc1)c1cc(O)c(O)c(O)c1 | inactive |  |
| CCC(Sc1nc(N)c(NC(=O)c2ccc(OC)c(OC)c2)c(=O)[nH]1)C(=O)OC (stereo unspecified) |  | 6.76% (inactive) |
| S=C(Nc1ccc(Oc2ccccc2)cc1)NC1CCCCC1 |  | 2.05% (inactive) |
| CCCCCCc1nc2c(=O)[nH]c3ccccc3c2o1 |  | 1.36% (inactive) |
| CCOC(=O)COn1c(=O)c(-c2ccc(Cl)cc2)[n+]([O-])c2ccccc21 |  | 7.01% (inactive) |
